Only some compounds are listed: those with a hit (about 1.7% of all), similar ones and a draw of the others.
FAK blocker: FAK kinase inhibitors, primary screen, biochemical. 97,000 tested, 0.84% active. inhibition, %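 (tested at 7 µM)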. biochemical FAK kinase activity assay;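 also: 0% = DMSO and 100% = reference compound high control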
LYP inh 2: PTPN22 phosphatase inhibitors, primary screen, biochemical, DiFMUP fluorescence, 2 µM; recombinant LYP catalytic domain; 96,000 tested, 0.21% active; Tyrosine-protein phosphatase non-receptor type 22 (Homo sapiens), Q9Y2R2; AID 640, 2007; inhibition, % at 2 µM;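 active = inhibition at 2 µM at or above a set limit, the screen mean plus 3 SD, cut at about 24% in these data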;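 also: 0% = DMSO with enzyme and 100% = enzyme fully blocked by orthovanadate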
PLK1 inh: human PLK1 kinase inhibitors, primary screen, biochemical, TR-FRET | Serine/threonine-protein kinase PLK1 (Homo sapiens), P53350 | recombinant PLK1 kinase, TR-FRET peptide phosphorylation | inhibition, % at 10 µM | 97,000 tested, 0.53% active | AID 619, 2007;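 active = inhibition of 50% or more in the single-concentration screen; inactive = inhibition below 50%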;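 also: 0% = DMSO max control and 100% = H-89 dihydrochloride min control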
Plk1 PBD FP: Plk1 polo box domain binding inhibitors, primary screen, biochemical, fluorescence polarization; Plk1 PBD phosphopeptide binding; inhibition, %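 (tested at about 20 µM)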; 97,000 tested, 0.13% active; AID 693, 2007; in the data active = inhibition above about 34%, passing the limit was not always enough
EphB4 ephrin blk: EphB4-ephrin-B2 interaction antagonists, primary screen, biochemical, TNYL-RAW peptide probe, fluorescence polarization. Ephrin type-B receptor 4 (Homo sapiens), P54760. EphB4 LBD / TNYL-RAW-Alexa532 peptide. inhibition, % at 7 µM. 97,000 tested, 0.15% active. AID 720, 2007;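 active = inhibition above the screen-wide mean inhibition plus 3 SD, cut at about 15% in these data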;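 also: 0% = DMSO wells and 100% = excess unlabeled TNYL-RAW peptide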
LYP act: LYP phosphatase activators, primary screen, biochemical, DiFMUP fluorescence, 2 µM; activation, % at 2 µM; 96,000 tested, 0.11% active; recombinant LYP; 0 = plate median, 100 = signal doubled; Tyrosine-protein phosphatase non-receptor type 22 (Homo sapiens), Q9Y2R2;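 active = activation at 2 µM above a set limit, the mean plus 5 SD, cut at about 37% in these data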
FAK inh confirm: FAK kinase inhibitors, retest, confirmation, biochemical. FAK kinase biochemical inhibition assay. shares compounds with FAK blocker. 750 tested, 28% active. inhibition, % at 7 µM. AID 794, 2007
* marks the source's active call; other numbers are inactive results; i = inactive; . = not tested or not shown. Rule as the data show it, unless noted: active = inhibition above about 19%; inactive = the rest.

SMILES	FAK blocker	LYP inh 2	PLK1 inh	Plk1 PBD FP	EphB4 ephrin blk	LYP act	FAK inh confirm
Cc1ccccc1-c1ccc(Nc2ccc(N3CCOCC3)cc2)nn1	31*	14	-6	-28	-2	-17	33*
CCSCCOC(=O)C1=C(C)NC(=O)NC1c1ccc2c(c1)OCO2 (centres undefined)	0	7	-14	24	4	-10	.
CCC(=O)Nc1nc2nc(-c3ccccc3)cc(-c3ccccc3)n2n1	24*	-6	-16	-14	13	3	8
CC[N+]1(C)CCC(=C2c3ccccc3CC(=O)c3sccc32)CC1 (centres undefined)	0	-4	-9	-11	8	4	.
O=Cc1ccc2noc(-c3ccc(F)cc3)c2c1	34*	21	-4	23	-5	-20	33*
COc1ccccc1N1CCN(CC(O)COc2ccc3c(c2)CCC3)CC1 (centres undefined)	-3	6	-18	-12	-1	-2	.
O=C(c1cc(-c2cccnc2)nc2ccc(Br)cc12)N1CCC2(CC1)OCCO2	-3	0	-10	1	-2	-1	.
COc1ccc2cc3cc(C(=O)NCc4ccc5c(c4)OCO5)oc3nc2c1	14	-5	-5	-13	5	5	.
CCOC(=O)C1CCN(c2nc3cc(OC)ccc3cc2C#N)CC1	19*	-1	-2	-2	5	0	0
C/C(CC1CC(COCCC(C)C)OC1=O)=N\NC(N)=S (centres undefined)	4	-1	-9	-5	2	3	.
CC(=O)c1sc2nc(C)cc(C)c2c1N	20*	6	-10	9	5	-1	5
O=C1NC(=S)N/C1=C/c1ccc(-c2c(Br)cc([N+](=O)[O-])cc2Br)o1	36*	17	-18	-3	1	-14	11
O=C1c2ccccc2C(=O)c2c(NCc3cccnc3)cccc21	28*	6	-4	-11	6	-1	11
CCOc1ccc(OCC)c(-c2c(=O)n(OCc3ccc(C(C)(C)C)cc3)c3ccccc3[n+]2[O-])c1	-1	13	-8	-11	-6	-10	.
N=c1n(CCN2CCOCC2)c2ccccc2n1CC(=O)c1ccc(Cl)c(Cl)c1	95*	6	-8	-24	-1	-6	-2
O=C(Cc1ccccc1)Nc1ccc(N2CCCC2)cc1	30*	9	-3	-5	-4	-7	16
CC1(C)Cc2nc3nc(SCC(=O)NCCc4ccccc4)n(-c4ccccc4)c(=O)c3cc2CO1	8	1	-11	-19	7	0	.
Cc1nnc(NCc2ccncc2)c2ccccc12	23*	-4	-18	7	-4	4	7
CCc1nc2sc(C#N)c(N)c2c2c1CCCC2	5	7	-12	3	7	-7	.
Cc1ccc(C)c(N2CCN(S(=O)(=O)c3c(C)noc3/C=C/N(C)C)CC2)c1	-2	-11	-5	-7	-7	8	.
CCOc1ccc2nc(NC3=NC(c4ccc(OC)cc4)CC(=O)N3)nc(C)c2c1 (centres undefined)	36*	2	-5	-3	4	0	25*
Nc1ncnc2oc(-c3ccco3)c(-c3ccco3)c12	54*	-2	56*	-28	7	4	32*
Cc1ccc(-c2nc3ccccc3s2)cc1NC(=O)c1cc(-n2cnnc2)ccc1Cl	29*	10	-12	7	3	-8	7
O=C(c1cc(-c2ccncc2)nc2ccc(Cl)cc12)N1CCN(C(=O)C2CCCO2)CC1 (centres undefined)	1	4	-8	-36	3	-5	.
O=C(COc1ccc(/C=N/NC(=O)c2cc3ccccc3o2)cc1Br)Nc1ccccc1	26*	22	-10	-25	-2	-23	36*
SMILES	FAK blocker	LYP inh 2	PLK1 inh	Plk1 PBD FP	EphB4 ephrin blk	LYP act	FAK inh confirm
CC(C)OCCCn1c(=N)c(C(N)=S)cc2c(=O)n3ccccc3nc21	32*	2	20	-32	-4	-4	6
CN1C(=O)/C(=C/c2ccccc2OCc2ccccc2F)NC1=S	21*	-5	-2	-8	8	9	3
CC(C)NS(=O)(=O)c1ccc(CCC(=O)Nc2ccc3c(c2)OCO3)cc1	-1	4	-13	8	6	-2	.
O=C(C1=COCCO1)N1CCN(C(c2ccccc2)c2ccccc2)CC1	0	-2	7	-17	-3	0	.
COCCN(CC(=O)Nc1ccccc1)S(=O)(=O)c1ccc(S(=O)(=O)N2CCCC2)cc1	2	4	16	-5	9	-4	.
CCN1CCN(C(=S)c2ccc(OCC(=O)N3CCOCC3)cc2)CC1	-1	4	-11	-2	3	-2	.
CC(=O)N1CCC(N(C(=O)Nc2c(F)cccc2F)C(C)C)CC1	-1	-2	-14	-2	-1	-1	.

Assay outcomes from PubChem.
